Compound in the assay: CN[C@@H]1C[C@H]2O[C@@](C)([C@@H]1OC)n1c3ccccc3c3c4c(c5c6ccccc6n2c5c31)C(=O)NC4 [staurosporine]
Put plainly: log2 fold change of tryptic peptide abundance, ligand vs vehicle (limited proteolysis) (log2 ratio); higher = more trypsin-susceptible (destabilized). The following applies: ligand concentration: 20 uM; sample: mouse liver crude lysate; replicate design: treated separately.
Sequence of UniProt Q91YX5 (Q91YX5 whole entry): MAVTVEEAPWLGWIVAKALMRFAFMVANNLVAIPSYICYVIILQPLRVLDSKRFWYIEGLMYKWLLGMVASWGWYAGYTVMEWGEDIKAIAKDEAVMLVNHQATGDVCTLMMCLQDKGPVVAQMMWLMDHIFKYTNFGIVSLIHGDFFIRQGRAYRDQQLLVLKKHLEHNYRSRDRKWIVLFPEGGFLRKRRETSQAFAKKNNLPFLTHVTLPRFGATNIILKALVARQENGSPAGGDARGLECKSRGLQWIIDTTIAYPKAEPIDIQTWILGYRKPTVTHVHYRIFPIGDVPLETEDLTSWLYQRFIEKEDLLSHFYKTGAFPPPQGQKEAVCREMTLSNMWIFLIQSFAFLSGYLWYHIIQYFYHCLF
Sequence of UniProt Q80UW5 (Q80UW5 whole entry): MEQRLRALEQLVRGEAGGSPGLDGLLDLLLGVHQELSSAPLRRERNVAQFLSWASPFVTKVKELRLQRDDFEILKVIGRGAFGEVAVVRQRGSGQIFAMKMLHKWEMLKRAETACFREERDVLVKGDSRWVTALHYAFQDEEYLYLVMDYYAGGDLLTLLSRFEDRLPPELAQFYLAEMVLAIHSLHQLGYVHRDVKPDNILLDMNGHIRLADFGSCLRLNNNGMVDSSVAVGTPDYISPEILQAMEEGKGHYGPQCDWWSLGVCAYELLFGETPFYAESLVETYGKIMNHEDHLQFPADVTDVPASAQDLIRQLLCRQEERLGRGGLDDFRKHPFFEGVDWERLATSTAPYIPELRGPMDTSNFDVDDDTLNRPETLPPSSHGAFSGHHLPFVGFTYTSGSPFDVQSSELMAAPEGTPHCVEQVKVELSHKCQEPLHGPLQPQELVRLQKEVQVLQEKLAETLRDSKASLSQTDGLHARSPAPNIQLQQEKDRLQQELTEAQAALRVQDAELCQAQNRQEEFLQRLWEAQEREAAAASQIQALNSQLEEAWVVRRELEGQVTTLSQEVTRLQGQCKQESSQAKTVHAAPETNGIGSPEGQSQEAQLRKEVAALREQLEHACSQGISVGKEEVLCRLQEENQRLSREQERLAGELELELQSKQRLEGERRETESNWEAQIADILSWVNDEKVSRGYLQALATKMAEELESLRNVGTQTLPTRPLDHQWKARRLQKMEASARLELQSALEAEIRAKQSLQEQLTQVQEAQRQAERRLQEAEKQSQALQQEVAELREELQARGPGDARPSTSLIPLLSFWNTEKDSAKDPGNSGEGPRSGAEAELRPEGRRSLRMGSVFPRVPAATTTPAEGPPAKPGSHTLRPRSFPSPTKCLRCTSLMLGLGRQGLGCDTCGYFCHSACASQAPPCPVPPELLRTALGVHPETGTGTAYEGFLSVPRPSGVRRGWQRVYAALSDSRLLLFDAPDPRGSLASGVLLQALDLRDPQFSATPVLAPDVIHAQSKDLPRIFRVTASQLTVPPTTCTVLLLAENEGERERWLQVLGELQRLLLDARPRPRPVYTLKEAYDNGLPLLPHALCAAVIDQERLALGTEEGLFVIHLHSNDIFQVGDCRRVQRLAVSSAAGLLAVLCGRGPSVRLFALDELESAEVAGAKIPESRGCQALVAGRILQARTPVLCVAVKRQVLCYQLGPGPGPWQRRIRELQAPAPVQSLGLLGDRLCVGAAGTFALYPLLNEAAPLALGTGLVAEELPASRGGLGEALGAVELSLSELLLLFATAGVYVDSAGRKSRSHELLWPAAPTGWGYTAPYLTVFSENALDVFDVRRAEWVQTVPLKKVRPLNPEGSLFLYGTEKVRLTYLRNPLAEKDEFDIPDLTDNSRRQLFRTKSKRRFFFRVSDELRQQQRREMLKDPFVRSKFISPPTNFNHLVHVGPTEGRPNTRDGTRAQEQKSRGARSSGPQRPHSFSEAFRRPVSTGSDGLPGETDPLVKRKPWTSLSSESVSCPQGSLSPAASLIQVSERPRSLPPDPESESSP
Sequence of UniProt Q80ZM8 (Q80ZM8 whole entry): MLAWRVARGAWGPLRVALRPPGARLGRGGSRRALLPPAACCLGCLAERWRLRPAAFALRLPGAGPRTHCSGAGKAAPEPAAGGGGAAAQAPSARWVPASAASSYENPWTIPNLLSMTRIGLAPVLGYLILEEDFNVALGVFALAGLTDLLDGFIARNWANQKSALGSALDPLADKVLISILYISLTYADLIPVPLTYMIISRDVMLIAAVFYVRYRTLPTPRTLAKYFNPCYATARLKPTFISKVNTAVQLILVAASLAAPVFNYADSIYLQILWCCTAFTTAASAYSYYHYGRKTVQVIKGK
Sequence of UniProt Q9CXI0 (Q9CXI0 whole entry): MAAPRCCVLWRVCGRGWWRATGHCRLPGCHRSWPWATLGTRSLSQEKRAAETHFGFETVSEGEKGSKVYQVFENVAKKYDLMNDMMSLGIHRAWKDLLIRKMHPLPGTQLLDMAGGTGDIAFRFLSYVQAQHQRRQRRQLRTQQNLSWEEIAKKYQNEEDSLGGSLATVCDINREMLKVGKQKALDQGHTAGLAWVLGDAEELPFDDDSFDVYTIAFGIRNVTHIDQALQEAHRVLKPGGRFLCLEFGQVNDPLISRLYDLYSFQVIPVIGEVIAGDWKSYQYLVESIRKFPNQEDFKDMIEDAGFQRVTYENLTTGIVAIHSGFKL
Sequence of UniProt Q9CR62 (Q9CR62 whole entry): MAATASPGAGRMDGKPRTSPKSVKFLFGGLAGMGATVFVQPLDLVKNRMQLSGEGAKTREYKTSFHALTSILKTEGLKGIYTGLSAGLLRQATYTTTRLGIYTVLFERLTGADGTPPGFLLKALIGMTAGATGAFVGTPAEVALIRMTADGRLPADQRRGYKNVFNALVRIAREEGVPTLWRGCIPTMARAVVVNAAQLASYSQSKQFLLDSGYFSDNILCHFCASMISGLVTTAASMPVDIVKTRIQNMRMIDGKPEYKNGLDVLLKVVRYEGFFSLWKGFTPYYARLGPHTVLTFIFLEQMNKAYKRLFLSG
Sequence of UniProt Q9DB41 (Q9DB41 whole entry): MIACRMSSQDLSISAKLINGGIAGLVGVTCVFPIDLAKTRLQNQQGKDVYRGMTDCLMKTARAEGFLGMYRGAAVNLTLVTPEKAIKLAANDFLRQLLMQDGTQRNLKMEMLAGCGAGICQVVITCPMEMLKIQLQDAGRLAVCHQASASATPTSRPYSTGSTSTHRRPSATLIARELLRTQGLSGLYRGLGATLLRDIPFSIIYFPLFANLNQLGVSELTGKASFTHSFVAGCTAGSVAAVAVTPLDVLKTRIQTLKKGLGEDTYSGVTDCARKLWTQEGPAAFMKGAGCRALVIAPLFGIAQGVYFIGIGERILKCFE
Sequence of UniProt P31324 (P31324 whole entry): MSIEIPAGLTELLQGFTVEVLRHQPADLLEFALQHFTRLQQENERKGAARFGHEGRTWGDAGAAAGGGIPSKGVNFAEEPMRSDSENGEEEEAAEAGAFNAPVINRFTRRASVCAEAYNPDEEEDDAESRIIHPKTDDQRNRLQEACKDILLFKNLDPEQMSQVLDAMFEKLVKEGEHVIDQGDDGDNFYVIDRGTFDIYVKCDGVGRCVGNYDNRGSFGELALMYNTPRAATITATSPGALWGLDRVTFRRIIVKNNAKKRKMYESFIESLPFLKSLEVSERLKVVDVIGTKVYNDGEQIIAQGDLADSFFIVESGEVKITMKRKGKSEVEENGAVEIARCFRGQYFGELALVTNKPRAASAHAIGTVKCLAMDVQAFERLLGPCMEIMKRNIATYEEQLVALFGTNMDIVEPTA
Sequence of UniProt Q8JZU2 (Q8JZU2 whole entry): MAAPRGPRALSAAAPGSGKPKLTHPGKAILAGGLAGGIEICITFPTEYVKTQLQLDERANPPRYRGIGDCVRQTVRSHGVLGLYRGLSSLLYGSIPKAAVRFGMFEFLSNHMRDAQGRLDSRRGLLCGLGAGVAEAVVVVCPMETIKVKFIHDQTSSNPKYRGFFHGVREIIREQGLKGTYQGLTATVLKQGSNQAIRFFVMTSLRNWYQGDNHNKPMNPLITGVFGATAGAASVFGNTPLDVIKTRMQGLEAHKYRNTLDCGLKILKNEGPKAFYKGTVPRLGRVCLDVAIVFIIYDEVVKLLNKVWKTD
Sequence of UniProt Q8BYC6 (Q8BYC6 whole entry): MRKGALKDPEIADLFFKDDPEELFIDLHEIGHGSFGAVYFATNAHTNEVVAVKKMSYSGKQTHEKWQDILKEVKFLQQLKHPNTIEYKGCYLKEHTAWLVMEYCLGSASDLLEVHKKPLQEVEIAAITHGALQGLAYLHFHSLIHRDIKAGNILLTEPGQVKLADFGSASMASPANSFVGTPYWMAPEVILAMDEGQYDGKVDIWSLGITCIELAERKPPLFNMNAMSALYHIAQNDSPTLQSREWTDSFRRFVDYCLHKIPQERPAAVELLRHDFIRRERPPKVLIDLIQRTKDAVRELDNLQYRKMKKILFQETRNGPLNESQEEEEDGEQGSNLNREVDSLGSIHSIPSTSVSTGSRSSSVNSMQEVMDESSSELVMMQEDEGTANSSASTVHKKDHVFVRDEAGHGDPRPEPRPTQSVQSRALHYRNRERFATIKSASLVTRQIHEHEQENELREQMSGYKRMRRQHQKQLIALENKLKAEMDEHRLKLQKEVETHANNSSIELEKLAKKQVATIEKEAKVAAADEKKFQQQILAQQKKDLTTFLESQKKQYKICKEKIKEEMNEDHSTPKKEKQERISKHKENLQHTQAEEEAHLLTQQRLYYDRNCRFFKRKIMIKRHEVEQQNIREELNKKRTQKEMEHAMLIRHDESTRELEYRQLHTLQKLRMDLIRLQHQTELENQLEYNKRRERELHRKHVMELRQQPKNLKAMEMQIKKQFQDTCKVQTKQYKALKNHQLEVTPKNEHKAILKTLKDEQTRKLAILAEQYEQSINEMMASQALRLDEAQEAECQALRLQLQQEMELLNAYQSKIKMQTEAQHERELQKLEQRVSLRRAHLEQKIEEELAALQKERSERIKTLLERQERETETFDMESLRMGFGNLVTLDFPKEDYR
As to “UniProt O08648 (peptide sequence: IFEGIKHPNLVR, peptide start residue: 1382)”, the log2 fold change is -0.814.
On to “UniProt Q80ZM8 (peptide sequence: YFNPCYATAR, peptide start residue: 227)”, for which the log2 fold change stood at 1.12.
As for “UniProt P31324 (peptide sequence: LKVVDVIGTK, peptide start residue: 284)”, the log2 fold change amounted to 1.51.
The same measure for “UniProt Q8BYC6 (peptide sequence: VLIDLIQR, peptide start residue: 285)”: -1.67.
With “UniProt Q80UW5 (peptide sequence: GAFGEVAVVR, peptide start residue: 80)”, the log2 fold change was -1.9.
For the target “UniProt Q8JZU2 (peptide sequence: FIHDQTSSNPK, peptide start residue: 150)”, the log2 fold change is 0.438.
For the target “UniProt Q9DB41 (peptide sequence: GAAVNLTLVTPEK, peptide start residue: 68)”, the log2 fold change is 0.677.
On to “UniProt P47962 (peptide sequence: GAVDGGLSIPHSTK, peptide start residue: 165)”, for which the log2 fold change came to 0.536.
For “UniProt Q9CR62 (peptide sequence: NGLDVLLK, peptide start residue: 261)”, the log2 fold change worked out at 0.377.
As for “UniProt Q9CXI0 (peptide sequence: NVTHIDQALQEAHR, peptide start residue: 221)”, the figure is -0.267.
Turning to “UniProt A2ALW5 (peptide sequence: WIYNFNIK, peptide start residue: 263)”, the log2 fold change was found to be 0.844.
In the case of “UniProt Q91YX5 (peptide sequence: DQQLLVLKK, peptide start residue: 157)”, the log2 fold change stood at 0.642.

The values above are taken from the supplement of paper PMC12819154, “High-throughput peptide-centric local stability assay extends protein–ligand identification to membrane proteins, tissues and bacteria” (Nature Structural & Molecular Biology, 2025).
